Holding throughout (assay): qHTS profiling for inhibitors of Plasmodium falciparum proliferation (AID 504749); note: nearly all actives have a fitted effect of over 60% in size
Holding throughout (details): P. falciparum in erythrocytes, SYBR Green DNA, 72 h; series mostly up to 28.7 µM
Background: Quantitative high-throughput screening tests each substance at several concentrations.

The subject of one assay is ATS95. Summed up:
(§1)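 In a 72 h erythrocytic culture (37 C, humidified, 5% CO2) at 2.5% hematocrit and 0.3% starting parasitemia, compounds were tested; SYBR Green I in detergent lysis buffer stained parasite DNA overnight.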

A further assay relates to C2A. Summed up:
as §1

Another assay deals with CP185. Summed up:
as §1

The next assay relates to CP191. Summed up:
as §1

The test system of a further assay is CP192. Summed up: as §1
The next assay relates to CP201. Summed up:
as §1

Another assay concerns CP203. Summed up: as §1
In a further assay the test system is CP211. Summed up:
as §1

The subject of another assay is CP217. Summed up:
as §1

For a further assay, the system named is CP237. Summed up:
as §1

In a further assay the test system is CP238. Summed up: as §1
The test system of a further assay is CP247. Summed up: as §1
Another assay relates to CP250. Summed up: as §1
The test system of the next assay is CP252. Summed up: as §1
A further assay relates to CP256. Summed up: as §1
For another assay, the system named is CP260. Summed up:
as §1

The next assay relates to CP262. Summed up:
as §1

The next assay concerns CP265. Summed up: as §1
The test system of a further assay is CP194. Summed up: as §1
The next assay relates to CP215. Summed up:
as §1

Results filed as inconclusive are left out. Activity calls are given as the source filed them. Calls come from the whole dose curve; as a rule, active = well fitted inhibition curve with a large enough effect; inconclusive = small, poorly fitted or top-dose-only effect; inactive = flat fitted curve, though single readings scatter.
Potency is the fitted concentration of half-maximal effect.

In the case of `CC(C)=CCOc1ccc(/C=C/C(=O)c2ccc(OCC=C(C)C)cc2OCC(=O)O)cc1`, the Potency entry with ATS95, in the assay on C2A, in the assay with CP185, with CP191, in the assay on CP192 and in the assay on CP201 was “inactive” throughout. Moreover, the Potency entry in the assay on CP203, in the assay with CP211, in the assay with CP217, with CP237, in the assay with CP238 and with CP247 was “inactive” throughout. Besides, the Potency entry in the assay with CP250, in the assay with CP252, in the assay with CP256, in the assay on CP260, in the assay with CP262 and in the assay on CP265 was “inactive” in each case.
Regarding `O=[N+]([O-])c1cccc(S(=O)(=O)NCCNS(=O)(=O)c2cccc([N+](=O)[O-])c2)c1`, the Potency result with ATS95, in the assay with C2A, in the assay on CP185, with CP192, in the assay with CP194 and in the assay on CP201 was “inactive” each time. Moreover, the Potency result with CP211, in the assay on CP215, in the assay with CP217, in the assay with CP238, with CP247 and with CP250 was “inactive” throughout. In addition, the Potency entry in the assay with CP252, in the assay on CP256 and in the assay on CP265 was “inactive” each time.
For the compound `CCC(C(=O)OCCOCCN(CC)CC)c1ccccc1` (stereo not given), the Potency result with ATS95, in the assay on C2A, in the assay with CP185, in the assay with CP191, in the assay with CP192 and in the assay with CP201 was “inactive” each time. Besides, the Potency result in the assay on CP211, in the assay on CP215, in the assay with CP217, in the assay with CP238, in the assay on CP247 and in the assay on CP250 was “inactive” throughout. Moreover, the Potency entry in the assay on CP252, in the assay with CP256, with CP260 and in the assay on CP262 was “inactive” in each case. In addition, in the assay with CP237, the Potency is 11.2 µM (active).
For `CNCCc1ccccn1`, the Potency result in the assay on ATS95, in the assay with C2A, with CP185, in the assay on CP191, in the assay with CP192 and with CP194 was “inactive” each time. Also, the Potency result with CP203, in the assay with CP211, in the assay on CP215, with CP217, in the assay on CP237 and in the assay with CP238 was “inactive” throughout. The Potency entry in the assay on CP247, in the assay on CP250, in the assay on CP252, in the assay on CP256, in the assay with CP260 and in the assay on CP262 was “inactive” each time. Moreover, in the assay with CP265, the Potency entry is “inactive”.
Take `CN(C)CCC[C@@]1(c2ccc(F)cc2)OCc2cc(C#N)ccc21`: the Potency entry with ATS95, with C2A, in the assay on CP185, in the assay on CP192, in the assay on CP194 and in the assay with CP201 was “inactive” in each case. The Potency entry in the assay on CP211, in the assay on CP217, in the assay with CP237, in the assay with CP238, in the assay on CP247 and in the assay with CP250 was “inactive” throughout. For the same compound, the Potency entry with CP252, in the assay with CP260, in the assay on CP262 and in the assay with CP265 was “inactive” each time.
Take `CCCCc1cc2ccccc2c(OCCN(C)C)n1`: the Potency result in the assay on ATS95, in the assay on C2A, in the assay on CP185, in the assay on CP191, in the assay on CP192 and with CP194 was “inactive” in each case. Further, the Potency result with CP201, in the assay on CP203, in the assay on CP211, with CP217, in the assay on CP238 and in the assay with CP247 was “inactive” throughout. Also, the Potency entry in the assay with CP250, in the assay with CP252, in the assay on CP256, with CP260, in the assay on CP262 and in the assay with CP265 was “inactive” in each case.
In the case of `COc1ccc(C(=O)c2ccccc2)c(O)c1`, the Potency entry with ATS95, with C2A, with CP185, in the assay with CP192, in the assay with CP194 and with CP201 was “inactive” each time. The Potency entry in the assay with CP203, in the assay with CP211, in the assay on CP215, in the assay with CP217, with CP237 and in the assay with CP238 was “inactive” throughout. Moreover, the Potency entry in the assay with CP247, with CP252, in the assay with CP256 and in the assay with CP262 was “inactive” in each case.
`CN1CCN(c2cc3c(cc2F)c(=O)c(C(=O)O)cn3-c2ccc(F)cc2)CC1`: the Potency entry in the assay with ATS95, with C2A, in the assay with CP185, in the assay with CP191, with CP192 and in the assay on CP201 was “inactive” in each case. The Potency result with CP203, with CP211, in the assay with CP217, in the assay with CP238, in the assay on CP247 and with CP250 was “inactive” each time. The Potency result in the assay with CP252, in the assay on CP256 and in the assay on CP265 was “inactive” each time.
With `CC(=O)NCCCCCC(=O)O`, the Potency entry with ATS95, in the assay on C2A, with CP185, in the assay with CP191, with CP192 and with CP194 was “inactive” in each case. Moreover, the Potency result in the assay with CP201, with CP203, in the assay on CP215, in the assay with CP217, in the assay with CP237 and in the assay on CP238 was “inactive” in each case. The Potency entry with CP247, in the assay on CP252, in the assay with CP256, with CP260, in the assay on CP262 and in the assay on CP265 was “inactive” throughout.
On to `COc1ccc(C(Cl)=C(c2ccc(OC)cc2)c2ccc(OC)cc2)cc1`, for which the Potency in the assay on ATS95 was 11.2 µM (active); with C2A, 3.98 µM (active); in the assay with CP191 it was 12.6 µM (active); in the assay with CP217, 11.2 µM (active); in the assay on CP238, 10 µM (active); in the assay on CP250 it was 10 µM (active). Moreover, in the assay on CP265, the Potency was 10 µM (active). Also, the Potency entry in the assay on CP192, in the assay with CP194, in the assay on CP201, in the assay on CP203, in the assay on CP211 and in the assay on CP215 was “inactive” each time. Further, in the assay on CP262, the Potency result is “inactive”.
On to `CCOCCn1c(N2CCCN(C)CC2)nc2ccccc21`, for which the Potency result in the assay on ATS95, with C2A, in the assay with CP185, with CP191, in the assay on CP192 and in the assay on CP201 was “inactive” in each case. For the same compound, the Potency entry in the assay on CP211, in the assay on CP215, in the assay with CP217, with CP238, in the assay with CP247 and in the assay on CP250 was “inactive” each time. The Potency entry in the assay with CP252, in the assay on CP256, in the assay with CP260 and in the assay with CP262 was “inactive” throughout. In addition, in the assay on CP237, the Potency was 11.2 µM (active).
With `CNCCCCOc1ccccc1Cc1ccccc1`, the Potency result in the assay on CP192 and in the assay on CP262 was “inactive” each time. Moreover, the Potency was 4.26 µM (active) in the assay with CP203, 8.91 µM (active) in the assay with CP238 and 8.91 µM (active) with CP265.
Take `CN1CCc2cccc3c2[C@H]1Cc1ccc(O)c(O)c1-3`: the Potency with ATS95 was 8.91 µM (active); in the assay with CP237, 6.31 µM (active); with CP250, 8.91 µM (active); with CP260, 11.2 µM (active).
In the case of `Oc1ccc(Cl)cc1Cc1cc(Cl)ccc1O`, the Potency result with C2A, with CP192, with CP194, with CP211, in the assay on CP238 and in the assay on CP250 was “inactive” in each case. The Potency result with CP262 was “inactive”. Moreover, the Potency in the assay with CP247 was 11.2 µM (active); in the assay on CP252 it was 12.6 µM (active).
Consider `CN1CCN(CCC(=O)N2c3ccccc3Sc3ccc(C(F)(F)F)cc32)CC1`, for which the Potency result in the assay with ATS95, with C2A, in the assay on CP192, in the assay on CP194, with CP201 and with CP215 was “inactive” in each case. Also, the Potency result in the assay with CP217, in the assay with CP250, in the assay with CP256, in the assay with CP260 and with CP265 was “inactive” throughout.
In the case of `CC(C)(Cc1c[nH]c2ccccc12)NCC(O)COc1ccccc1C#N` (stereo not given), the Potency entry in the assay with CP192, in the assay on CP201 and in the assay on CP215 was “inactive” throughout. Moreover, in the assay on CP237, the Potency was 10 µM (active).
Regarding `O=C(O)CCc1nc2ccccc2[nH]1`, the Potency result in the assay with CP238, in the assay with CP247, in the assay with CP256 and with CP265 was “inactive” in each case.
For `Clc1cccc(C(c2ccc3nc[nH]c3c2)n2ccnc2)c1` (stereo not given), the Potency was 10 µM (active) in the assay with C2A and 12 µM (active) in the assay on CP211. The Potency result in the assay on CP185, with CP238 and in the assay on CP262 was “inactive” throughout.

The record behind these values is PubChem BioAssay (NCATS).
